Experimental findings from PubChem BioAssay are described below.

Molecules are shown by their SMILES. A number with no mark means an inactive call. No rule for the calls is given here.

The target in this assay is Pantothenate synthetase (Mycobacterium tuberculosis (strain ATCC 25618 / H37Rv)) (UniProt P9WIL5). Nature of the assay: Recombinant Mtb pantothenate synthetase (PanC) inhibitors, coupled enzyme, confirmatory (AID 375).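 Also: 0% = full reaction with vehicle and 100% = no enzyme background.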 As to conditions: coupled enzyme assay; at 10 µM, stronger effect = higher value.
Pantothenate synthetase (Mycobacterium tuberculosis (strain ATCC 25618 / H37Rv)), sequence (P9WIL5 whole entry, looked up): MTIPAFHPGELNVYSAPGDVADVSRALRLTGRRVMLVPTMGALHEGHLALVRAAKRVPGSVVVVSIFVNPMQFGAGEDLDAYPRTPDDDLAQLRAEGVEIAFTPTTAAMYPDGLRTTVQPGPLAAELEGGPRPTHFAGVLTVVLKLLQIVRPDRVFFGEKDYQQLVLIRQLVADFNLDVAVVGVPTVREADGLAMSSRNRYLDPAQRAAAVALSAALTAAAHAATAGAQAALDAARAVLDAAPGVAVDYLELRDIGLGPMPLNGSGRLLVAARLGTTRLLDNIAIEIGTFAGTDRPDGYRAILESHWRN
In general, inhibition refers to the percentage by which the read-out fell short of the control. In the case of `CCOc1ccc(N2CC(C(=O)Nc3ccc(F)cc3F)CC2=O)cc1` (configuration not stated), the inhibition was 6%.
In the case of `COc1ccc(Cn2nnnc2C(c2cc3cc(C)cc(C)c3[nH]c2=O)N2CCOCC2)cc1` (configuration not stated) it was 0%.
For `CCn1c(C)c(CCC(=O)O)c(=O)n2nc(-c3ccccc3OC)cc12` the value was 0%; for `CC(C)OC(=O)CSc1nnc(-c2ccccn2)n1-c1ccccc1`, 8%; for `COC(=O)c1cc(S(=O)(=O)N2CCOCC2)c(N2CCOCC2)cc1N1CCOCC1`, 2%.
For `CCOC(=O)c1ccc(Oc2nc(SC)nc(N(C)C)n2)cc1` the value was 1%; for `CCOc1nc(-c2ccccc2O)nc2ccccc12`, 0%.
Consider `COc1ccccc1-n1c(SCC(=O)Nc2ccc3c(c2)OCO3)nc2c(c1=O)SCC2`, for which the inhibition was 0%.
With `COc1cc2c(cc1OC)C(C)N(C(=O)Cn1ncc3c1-c1ccccc1OC3)CC2` (configuration not stated), the inhibition is 0%.
`Cc1cc(C)cc(N(CC(=O)Nc2cccc(C)n2)S(=O)(=O)c2c(C)noc2C)c1`: the inhibition was 0%.
For `Cc1nc(SC2C=CS(=O)(=O)C2)n[nH]1` (configuration not stated) the value was 5%.
For `CCOC(=O)c1cc2c(=O)n3cccc(C)c3nc2n(Cc2ccco2)c1=NC(=O)c1cccnc1` the value was 0%.
On to `COC(=O)C1(C)NC(c2ccco2)C2C(=O)N(c3ccc(C)cc3)C(=O)C21` (configuration not stated), for which the inhibition was 4%.
For `O=C(OCc1ccccc1F)c1ccc2c(c1)OCCO2` the value was 3%; for `CCOC(=O)Cc1csc(NC(=O)c2cccc(OC)c2)n1`, 0%; for `O=C(Nc1ccncc1)c1cncc(Br)c1`, 0%.
For `CCN(CC)CCN1C(=O)Cn2c(C)c(C)c3cccc1c32` the value was 1%; for `O=C1CCCC2=C1C1(CCCC1)N=C(Nc1nc3ccccc3s1)N2`, 10%.
Consider `O=C(Nc1cccc(F)c1)c1ccc2c(c1)OCO2`, for which the inhibition was 2%.
As for `Cc1nnc(SCC(=O)N(C(C)C)C(C)C)nc1C`, the inhibition is 7%.
For `COC(=O)c1ccccc1NC(=O)Nc1cc(C)cc(C)n1`, the inhibition was 2%.
For `COCCCNC(=O)C(Cc1ccccc1)NS(=O)(=O)c1ccc2c(c1)c(=O)n(C)c(=O)n2C` (configuration not stated) the value was 0%.
